Results filed as inconclusive are left out. Activity calls are given as the source filed them. Unless noted, calls follow the shape of the dose curve; as a rule, active = well fitted curve in the direction sought with a large enough effect in the repeat runs; inconclusive = weak or mixed curves; inactive = no such curve, though single readings can be large; an effect the other way counts as inactive or inconclusive.
Assays:
[1] = qHTS assay to identify small molecule antagonists of the estrogen related receptor signaling pathway with the pleiotropic PPARgamma coactivator (PGC) from Tox21 10K library - cell viability counter screen (AID 1224840; active = well fitted cell-killing curve with a large enough effect in the repeat runs, not every such curve was filed as active; also: nearly all actives have a fitted effect of over 40% in size)
How it was run: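 Following seeding of 2,000 PGC/ERR cells/well and 6 hours' incubation, test compounds were delivered in DMSO. The plates then sat 17.5 hours at 37 C before a fluorogenic live-cell protease reagent (CellTiter-Fluor) was read after 30 min.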

[2] = molecular target: Thyrotropin receptor (Homo sapiens) (UniProt P16473); assay: qHTS assay to identify small molecule agonists of the thyroid stimulating hormone receptor (TSHR) signaling pathway (AID 1224843; calls by dose curve; also: nearly all actives have a fitted effect of over 45% in size)
How it was run: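 TSHR-HEK293 cells in agonist mode, 30 min room-temperature step, then cAMP measured by competitive HTRF (cAMP-d2 with anti-cAMP cryptate) after 1 h at room temperature. Tested at 15 concentrations in triplicate.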

[3] = qHTS assay to identify small molecule agonists of the hypoxia (HIF-1) signaling pathway - cell viability counter screen (AID 1224844; calls by dose curve; also: nearly all actives have a fitted effect of over 50% in size)
How it was run: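 Cells (HRE-bla ME-180, 2,000 per well) sat 5 hrs at 37C, got compound for 17 hrs, were read for CCF4-AM FRET, and were finally lysed with CellTiter-Glo for a 30 min room-temperature luminescence read.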

[4] = qHTS assay to identify small molecule agonists of H2AX (AID 1224845; active = well fitted activation curve with a large enough effect in the signal ratio in the repeat runs, not every such curve was filed as active; the % refers to the signal ratio)
How it was run: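 Wild-type CHO-K1 cells, plated overnight, exposed 3hr at 37C to 15 concentrations (0.76% DMSO final). Lysed, then HTRF anti-pH2AX (S139) cryptate and anti-H2AX-d2 antibodies, 24 hr room temperature; 665/620 nm emission read.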

[5] = qHTS assay to identify small molecule agonists of the hypoxia (HIF-1) signaling pathway (AID 1224846; active = well fitted activation curve with a large enough effect in the signal ratio in the repeat runs, not every such curve was filed as active; the % refers to the signal ratio)
How it was run: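 A low-serum medium (0.5% dialyzed FBS) holding 2,000 HRE-bla ME-180 cells per well is preincubated for 5 hrs, dosed with compounds by pintool, and kept a further 17 hrs at 37C, 5% CO2 before CCF4-AM FRET detection of beta-lactamase.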

[6] = qHTS RealTime-Glo MT Cell Viability Assay in HepG2 cells - 24 hour (AID 1224867); also: nearly all actives have a fitted effect of over 50% in size
How it was run: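 Real-time, nonlytic viability: 600 HepG2 cells/well mixed with NanoLuc enzyme plus prosubstrate; 5 h settle, compound (DMSO) added by pintool; luminescence monitored over 40 h at 37 C.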

[7] = qHTS RealTime-Glo MT Cell Viability Assay in HEK293 cells - 32 hour (AID 1224868); also: top concentration of the series differs between compounds; nearly all actives have a fitted effect of over 50% in size
How it was run: (§1)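 Cells + reagent dispensed (600 cells/well, HEK293) → 5 h at 37 C/5% CO2 → 23 nL compound in DMSO pinned → 40 h at 37 C → luminescence read at 0, 8, 16, 24, 32, 40 h.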

[8] = A CellTox Green Cytotoxicity Assay to monitor cytotoxicity in HEK293 cells - 0 hour (AID 1224869); also: nearly all actives have a fitted effect of over 50% in size
How it was run: (§2)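 Fluorescence intensity, read at 0, 8, 16, 24, 32 and 40 h of compound treatment, reflected dye binding to DNA of dead HEK293 cells; compounds (23 nL, DMSO) were added 5 h after plating cells with reagent.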

[9] = qHTS RealTime-Glo MT Cell Viability Assay in HepG2 cells - 40 hour (AID 1224870); also: nearly all actives have a fitted effect of over 50% in size
How it was run: (§3)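 HepG2 cells (600/well) mixed with RealTime-Glo MT reagent, settled 5 h at 37 C/5% CO2 before compound addition. Nonlytic NanoLuc luminescence from viable-cell prosubstrate reduction read repeatedly during 40 h treatment at 37 C.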

[10] = A CellTox Green Cytotoxicity Assay to monitor cytotoxicity in HEK293 cells - 40 hour (AID 1224871); also: nearly all actives have a fitted effect of over 45% in size
How it was run: as §2

[11] = qHTS RealTime-Glo MT Cell Viability Assay in HEK293 cells - 16 hour (AID 1224872)
How it was run: as §1

[12] = qHTS RealTime-Glo MT Cell Viability Assay in HepG2 cells - 8 hour (AID 1224873); also: nearly all actives have a fitted effect of over 55% in size
How it was run: as §3

[13] = qHTS RealTime-Glo MT Cell Viability Assay in HEK293 cells - 40 hour (AID 1224874); settings: RealTime-Glo luminescence; max response: hits give low values; also: nearly all actives have a fitted effect of over 50% in size
How it was run: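 Viable HEK293 cells reduce a cell-permeant prosubstrate; the product diffuses out and is consumed by NanoLuc in the medium to give light. Compounds went in after a 5 h incubation and plates were read over the treatment course.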

[14] = A CellTox Green Cytotoxicity Assay to monitor cytotoxicity in HEK293 cells - 24 hour (AID 1224875); also: series mostly up to about 77 µM; nearly all actives have a fitted effect of over 45% in size
How it was run: as §2

[15] = qHTS assay to identify small molecule agonists of H2AX - cell viability counter screen (AID 1224847; calls by dose curve; also: top concentration of the series differs between compounds; nearly all actives have a fitted effect of over 30% in size)
How it was run: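 Counter-screen for viability: CellTiter-Glo ATP luminescence read after 3 h compound treatment (15-point titration, 0.76% DMSO final) of CHO-K1 cells at 37C, with 30 min room-temperature reagent incubation.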
% is scaled to controls: 0 for no effect and ±100 for the full control effect.

Sequence of Thyrotropin receptor (Homo sapiens) (P16473 whole entry, looked up): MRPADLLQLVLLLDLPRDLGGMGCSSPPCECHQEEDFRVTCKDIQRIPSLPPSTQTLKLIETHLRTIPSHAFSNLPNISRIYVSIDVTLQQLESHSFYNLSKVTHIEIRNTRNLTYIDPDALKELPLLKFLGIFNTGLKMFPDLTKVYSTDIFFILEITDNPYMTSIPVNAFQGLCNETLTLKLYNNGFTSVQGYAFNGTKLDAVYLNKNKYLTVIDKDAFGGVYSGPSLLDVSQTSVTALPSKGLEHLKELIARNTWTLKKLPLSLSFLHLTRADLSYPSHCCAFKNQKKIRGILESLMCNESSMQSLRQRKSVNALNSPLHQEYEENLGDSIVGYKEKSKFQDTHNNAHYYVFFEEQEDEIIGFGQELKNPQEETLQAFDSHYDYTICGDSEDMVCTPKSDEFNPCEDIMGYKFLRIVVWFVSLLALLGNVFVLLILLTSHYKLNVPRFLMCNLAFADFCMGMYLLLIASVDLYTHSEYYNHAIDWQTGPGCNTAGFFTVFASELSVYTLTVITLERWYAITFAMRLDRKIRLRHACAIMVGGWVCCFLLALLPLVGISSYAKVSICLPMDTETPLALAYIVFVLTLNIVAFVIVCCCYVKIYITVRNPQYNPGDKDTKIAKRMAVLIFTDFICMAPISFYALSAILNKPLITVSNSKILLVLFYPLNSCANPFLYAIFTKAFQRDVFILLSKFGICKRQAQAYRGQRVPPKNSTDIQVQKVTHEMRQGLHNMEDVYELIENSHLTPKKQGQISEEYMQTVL

COc1cc2c3cc1Oc1cc(ccc1O)C[C@@H]1c4c(cc(OC)c(O)c4Oc4ccc(cc4)C[C@@H]3N(C)CC2)CC[N+]1(C)C
inactive: outcome [1] | outcome [2] | outcome [3] | outcome [4] | outcome [5] | outcome [6] | Potency [7] | Potency [8] | outcome [9] | Potency [10] | Potency [11] | outcome [12] | max response [13] 3.06% | Potency [14]

CCN(CC)C(=O)C1CN2CCc3cc(OC)c(OC)cc3C2CC1OC(C)=O (stereo unspecified)
inactive: outcome [1] | outcome [3] | outcome [4] | outcome [5] | Potency [15] | outcome [6] | Potency [7] | Potency [8] | outcome [9] | Potency [10] | Potency [11] | outcome [12] | max response [13] -4.78% | Potency [14]

Cc1nc2ccccc2c(=O)o1
inactive: outcome [1] | outcome [2] | outcome [3] | outcome [4] | outcome [5] | outcome [6] | Potency [8] | outcome [9] | Potency [11] | outcome [12] | max response [13] 5.55% | Potency [14]

CNC(=O)NC
inactive: outcome [1] | outcome [2] | outcome [3] | outcome [4] | outcome [5] | Potency [7] | Potency [8] | outcome [9] | Potency [10] | outcome [12] | max response [13] 1.12% | Potency [14]

CC(=O)OC(C)(C)Cc1ccccc1
inactive: outcome [1] | outcome [2] | outcome [3] | outcome [4] | outcome [5] | outcome [6] | Potency [7] | Potency [8] | outcome [9] | Potency [10] | Potency [11] | outcome [12] | max response [13] 6.53% | Potency [14]

CCCCC(CC)C(=O)OC(C)C (stereo unspecified)
inactive: outcome [1] | outcome [3] | outcome [4] | outcome [5] | Potency [15] | outcome [6] | Potency [7] | Potency [8] | outcome [9] | Potency [10] | Potency [11] | outcome [12] | max response [13] 3.8% | Potency [14]

CCOC(=O)C(C)(C)C
inactive: outcome [1] | outcome [3] | outcome [4] | outcome [5] | Potency [15] | outcome [6] | Potency [7] | outcome [9] | Potency [10] | Potency [11] | outcome [12] | max response [13] -0.816% | Potency [14]

COC(=O)CCC(=O)O
inactive: outcome [1] | outcome [3] | outcome [4] | outcome [5] | Potency [15] | outcome [6] | Potency [7] | Potency [8] | outcome [9] | Potency [10] | Potency [11] | outcome [12] | max response [13] 8.17% | Potency [14]

O=C(Nc1cccc(C2=NCCN2)c1)Nc1cccc(C2=NCCN2)c1
inactive: viability change, negative = cytotoxic [1] 0.87% [at 19 µM] | activity change, negative = cytotoxicity [3] 3.42% [at 15.8 µM] | activation (H2AX phosphorylation) [4] 0.307% [at 31.6 µM] | activation [5] -0.385% [at 15.8 µM] | activity change, negative = cytotoxicity [15] 4.49% [at 31.6 µM] | activity change, negative = cytotoxic [7] -5.26% [at 15.8 µM] | cytotoxicity [8] -3.81% [at 15.8 µM] | activity change, negative = cytotoxic [9] 2.87% [at 15.8 µM] | cytotoxicity increase [10] -2.61% [at 15.8 µM] | activity change, negative = cytotoxicity [11] -0.101% [at 15.8 µM] | viability change, negative = cytotoxic [12] 1.42% [at 15.8 µM] | max response [13] -2.84% | activity change [14] -4.45% [at 15.8 µM, hits give high values]

CC(C)CCCCCCOC(=O)C1CCCCC1C(=O)OCCCCCCC(C)C (stereo unspecified)
inactive: outcome [1] | outcome [3] | outcome [4] | outcome [5] | Potency [15] | outcome [6] | Potency [7] | Potency [8] | outcome [9] | Potency [10] | Potency [11] | outcome [12] | max response [13] 14.8% | Potency [14]

Cc1nc([N+](=O)[O-])cn1-c1ccc([N+](=O)[O-])cc1
inactive: outcome [1] | outcome [3] | outcome [4] | outcome [5] | Potency [15] | Potency [7] | outcome [9] | Potency [10] | Potency [11] | outcome [12] | max response [13] 4.25% | Potency [14]

COCC(=O)Nc1c(I)c(C(=O)NCC(O)CO)c(I)c(C(=O)N(C)CC(O)CO)c1I (stereo unspecified)
inactive: outcome [1] | outcome [2] | outcome [3] | outcome [4] | Potency [15] | outcome [9] | Potency [10] | Potency [14]

C=C[Si](C)(C)O[Si](C)(C)C=C
inactive: outcome [1] | outcome [3] | outcome [4] | outcome [5] | Potency [15] | outcome [6] | Potency [7] | outcome [9] | Potency [10] | Potency [11] | outcome [12] | max response [13] -1.44% | Potency [14]

C[N+](C)(C)CC(O)CCl (stereo unspecified)
inactive: outcome [1] | outcome [2] | outcome [3] | outcome [4] | outcome [5] | outcome [6] | Potency [7] | outcome [9] | Potency [10] | Potency [11] | outcome [12] | max response [13] -4.6% | Potency [14]

CC(C)CCCC(C)CC=O (stereo unspecified)
inactive: outcome [1] | outcome [3] | outcome [4] | outcome [5] | Potency [15] | outcome [6] | Potency [7] | Potency [8] | outcome [9] | Potency [10] | Potency [11] | max response [13] 0.176% | Potency [14]

CC(C)c1ccccc1O
inactive: outcome [1] | outcome [3] | outcome [4] | outcome [5] | Potency [15] | outcome [6] | Potency [7] | Potency [8] | outcome [9] | Potency [10] | outcome [12] | max response [13] 12.5% | Potency [14]

CNC(=O)C(c1ccccc1)c1ccccc1
inactive: outcome [1] | outcome [3] | outcome [4] | outcome [5] | Potency [15] | outcome [6] | Potency [7] | outcome [9] | Potency [10] | Potency [11] | outcome [12] | max response [13] 0.511% | Potency [14]

Cc1cc(C)cc([N+](=O)[O-])c1
inactive: outcome [2] | outcome [3] | outcome [4] | outcome [5] | Potency [15] | outcome [6] | Potency [8] | outcome [9] | Potency [10] | outcome [12] | max response [13] -13.7% | Potency [14]

From PubChem BioAssay (Tox21)
